# According to PubChem BioAssay (NCI):
# This is part of a sample that, as a whole, favours compounds with a hit. Of some 83,000 tested, about 20% had one in any assay.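 The test compound was applied at a single concentration to cells in 96-well plates for 48 hours, and percent growth was recorded.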 Unmarked numbers belong to inactive results. The source made the active and inactive calls. How the source made its calls: active means growth percent below 10; inactive means the rest.
# Test system: RPMI-8226 leukemia
# Test: NCI-60 one-dose screen, 48 h (100 = growth as untreated, 0 = no growth, -100 = all killed)
# Details: 10 µM unless noted
row,Structure (SMILES),growth
1,O=C(Nc1ccc(O)cc1)C(Cl)(Cl)Cl,112%
2,CCCOC(=O)N[C@H]1CCc2c(Br)c(OC)c(OC)c(OC)c2-c2ccc(SC)c(=O)cc21,-9.16% (active)
3,CCOC(=O)[C@@H](C)C[C@H](Cc1ccccc1)NC(=O)c1csc([C@@H](C[C@H](C(C)C)N(C)C(=O)[C@@H](NC(=O)[C@H]2CCCCN2C)C(C)(C)CC)OC(C)=O)n1,-1.78% (active)
4,COc1ccc(NC([Se])=NC23CC4CC(CC(C4)C2)C3)cc1,-31.9% (active)
5,ClCCN(CCCl)c1ccc(/C=N\N=C\c2ccc(N(CCCl)CCCl)cc2)cc1,39.8%
6,C[C@@]12CC=C3c4nc(Nc5cccc(O)c5)sc4CC[C@]3(C)[C@H]1CC[C@]1(C)C(=O)CC[C@@H]21,-13.6% (active)
7,O=[N+]([O-])/C=C\c1ccc(Cl)c(Cl)c1,-2.51% (active)
8,CC(C)OC(=O)[C@H](C)NP(=O)(Oc1ccccc1)C1CCCN(O)C1=O (stereo partly specified),101%
9,COC(=O)CCC1=C(C)c2cc3[n-]c(cc4nc(cc5[n-]c(cc1n2)c(CCC(=O)OC)c5C)C=C4C)cc3C.[Cd+2],-1.53% (active)
10,COC(=O)[C@@H](C)C[C@H](Cc1ccccc1)NC(=O)c1nc([C@@H](C[C@H](C(C)C)N(C)C(=O)[C@@H](NC(=O)[C@H]2C[C@H](O)CCN2C)C(C)C)OC(C)=O)sc1C(C)C,-4.65% (active)
11,N#CC1C(C#N)C2CCC1C1C2N1c1ccccc1 (stereo unspecified),95.8%
12,CC(C)(NC(=O)O[C@@H]1CN2CCC1CC2)c1csc(-c2ccc(F)cc2)n1,103%
13,CCC(C)(C)[C@H](NC(=O)[C@H]1CCCCN1C)C(=O)N(C)[C@H](C[C@@H](OC(C)=O)c1nc(C(=O)N[C@@H](Cc2ccccc2)C[C@H](C)C(=O)O)cs1)C(C)C,7.76% (active)
14,C[C@]12CCc3sc(-c4ccccc4O)nc3C1=CC[C@@H]1[C@@H]2CC[C@]2(C)C(=O)CC[C@@H]12,107%
15,CCOC(=O)N1CC1,91.2%
16,N#CC1(C#N)C(c2ccc(N(CCCl)CCCl)cc2)OC23CCCCC2C1(C#N)C(=N)O3 (stereo unspecified),96.2%
17,C=CCCCN=C=S,49%
18,Cc1cccc(N2CCN(C(C)C#N)CC2)c1 (stereo unspecified),104%

row,Structure (SMILES),growth
1,O=C(Nc1ccc([N+](=O)[O-])cc1)C(Cl)(Cl)Cl,106%
2,COP(=S)(N1CC1)N1CC1,104%
3,O=C(N/N=C\c1ccc(N(CCCl)CCCl)cc1)c1cccc([N+](=O)[O-])c1,95.6%
4,CC(=O)OC[C@]1(C)C=C2C(=O)[C@](C)(O)C3(CC3)C(C)=C2[C@H]1O,75.8%
5,CS(=O)(=O)CCN1CC2CCCC(C2)C1,101%
6,CCOC(=O)[C@@H](C)C[C@H](Cc1ccccc1)NC(=O)c1csc([C@@H](C[C@H](C(C)C)N(C)C(=O)[C@@H](NC(=O)[C@H]2C[C@H](O)CCN2C)C(C)C)OC(C)=O)n1,5.82% (active)
7,CNCc1cccnc1,101%
8,Cn1cc(C=O)c2nccnc21,103%
9,Cc1cc(N(CCCl)CCCl)ccc1C=Nc1ccccc1-c1ccccc1,86.7%
10,CNC(=O)Oc1ccc2c(c1)OCO2,115%
11,COc1ccc(N(CC(=O)NCCC[Te]c2ccccc2)C(=O)CCSC2=C(C)C(=O)c3ccccc3C2=O)cc1,-40.9% (active)
12,Cn1cccc1C1CC(=O)N(CCC[Se]C#N)C1=O (stereo unspecified),64.4%
13,CC1(C)[C@H](O)[C@H](F)C[C@@]2(C)Oc3ccc(C(=O)Nc4ccc5c(c4)NC(=O)C54CCN(CCCCC#N)CC4)cc3C[C@H]12,-12.6% (active)
14,CCOC(=O)[C@@H](C)C[C@H](Cc1ccccc1)NC(=O)c1nc([C@@H](C[C@H](C(C)C)N(C)C(=O)[C@@H](NC(=O)[C@H]2CCCCN2C)C(C)C)OC(C)=O)sc1CCOCc1ccccc1,-32% (active)
15,C[C@]12CCc3sc(-c4cccc(F)c4)nc3C1=CC[C@@H]1[C@@H]2CC[C@]2(C)C(=O)CC[C@@H]12,-2.88% (active)
16,COC(=O)[C@H](C[C@H](Cc1ccccc1)NC(=O)c1csc([C@@H](C[C@H](C(C)C)N(C)C(=O)[C@@H](NC(=O)[C@H]2CCCCN2C)C(C)C)OC(C)=O)n1)NC(=O)OCc1ccccc1,-13.9% [8.5 µM] (active)
17,C[C@]12CC[C@H]3[C@@H](C[C@@H]4SC(Nc5ccccc5)=N[C@@]45CC(O)CC[C@]35C)[C@@H]1CCC2O (stereo partly specified),-32.3% (active)

# Test system: OVCAR-8 ovarian
# Test: as above
# Details: 10 µM unless noted
row,Structure (SMILES),growth [%]
1,O=C(Nc1ccc(O)cc1)C(Cl)(Cl)Cl,97.1
